IMPase Li inh: qHTS Assay for Identifying the Cell-Membrane Permeable IMPase Inhibitors: Potentiation with Lithium | CHO-M1 cells, IP1 TR-FRET (IP-One), carbachol + lithium | Potency, µM (series often up to 59.4 µM), inactives show at the top dose activity, negative = IMPase inhibition, hits mostly inhibitors | 210,000 compounds, 0.35% hits | AID 1457, 2008; active = well fitted inhibition curve with a large enough effect; inconclusive = small, poorly fitted or top-dose-only effect; inactive = no such curve, though single readings can be large or run the other way;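 note: IP1 builds up when IMPase is blocked and the TR-FRET signal falls; potency is the fitted concentration of half-maximal effect; plate controls were basal vehicle for no effect and high inhibitor control for full effect; nearly all actives have a fitted effect of over 50% in size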
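Steps: plate 2000 CHO-M1 cells per well and culture 16–30 h; add compound and lithium; incubate 30 min, 37C; add d2-IP1 tracer and Eu cryptate anti-IP1 antibody in lysis buffer; read after 10 min at room temperature.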
PNC assembly inh: High Content Assay for Compounds that inhibit the Assembly of the Perinucleolar Compartment. PC3M PTB-GFP, PNC prevalence imaging, 16 h; hits give low values. 140,000 compounds, 3.1% hits. AID 2417, 2010. activity change (PNC), negative = inhibition, % at 10 µM;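 active = readout at or below -70, meaning at least 70% loss of cells showing the perinucleolar compartment, a nuclear body marking cancer cells; inconclusive = readout between -30 and a set limit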;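 note: plate controls were DMSO wells for no effect and camptothecin positive control wells for full effect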
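Read-out is percentage of cells bearing a perinucleolar compartment, from automated 20x imaging of fixed, Hoechst-stained PC3M PTB-GFP cells. Cells were seeded 4 h, then exposed 16 h to compound (23 nl of library stock) in duplicate plates.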
HPGD inh: qHTS Assay for Inhibitors of HPGD (15-Hydroxyprostaglandin Dehydrogenase); Potency, µM, without a hit: at the top dose activity change, negative = inhibition, actives largely listed as inhibitors; purified HPGD, NADH fluorescence kinetic, PGE2 substrate; 15-hydroxyprostaglandin dehydrogenase [NAD(+)] (Homo sapiens), P15428; 150,000 compounds, 4.3% hits; note: potency is the fitted concentration of half-maximal effect
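NADH formation kinetics: reaction with 30 uM PGE2 and 1 mM NAD+ (final), 20 nM enzyme, Tris-HCl pH 8 with Tween 20, after 15 min compound preincubation at room temperature. Fluorescence change, last versus first of five reads.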
ALDH1A1 block: qHTS Assay for Inhibitors of Aldehyde Dehydrogenase 1 (ALDH1A1); Aldehyde dehydrogenase 1A1 (Homo sapiens), P00352; Purified ALDH1A1, NADH fluorescence, propionaldehyde substrate; Potency, µM (titrated, usually from 75.3 µM), for the others: at the top dose activity, negative = inhibition, hits mostly inhibitors; 220,000 compounds, 7.3% hits; AID 1030, 2008;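 note: potency is the fitted concentration of half-maximal effect; plate controls were no enzyme wells and a reference inhibitor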
Target sequence (P00352 whole entry, looked up): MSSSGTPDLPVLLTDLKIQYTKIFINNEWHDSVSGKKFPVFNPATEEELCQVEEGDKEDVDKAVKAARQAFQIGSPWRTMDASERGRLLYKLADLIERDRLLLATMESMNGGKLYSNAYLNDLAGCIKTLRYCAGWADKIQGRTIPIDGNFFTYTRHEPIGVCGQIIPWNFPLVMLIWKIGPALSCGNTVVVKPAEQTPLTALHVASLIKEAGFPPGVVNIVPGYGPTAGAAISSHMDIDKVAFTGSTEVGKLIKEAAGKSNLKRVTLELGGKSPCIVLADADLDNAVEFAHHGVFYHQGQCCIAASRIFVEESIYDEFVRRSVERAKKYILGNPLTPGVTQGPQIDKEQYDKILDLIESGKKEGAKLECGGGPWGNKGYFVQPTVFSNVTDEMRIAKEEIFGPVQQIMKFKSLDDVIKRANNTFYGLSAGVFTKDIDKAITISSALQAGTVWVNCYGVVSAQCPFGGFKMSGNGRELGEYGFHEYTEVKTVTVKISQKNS
IMPase inh: qHTS Assay for Identifying the Cell-Membrane Permeable IMPase Inhibitors. Inositol monophosphatase 1 (Rattus norvegicus), P97697. CHO-M1 cells, IP1 accumulation, HTRF TR-FRET ratio. inhibition (IP1 accumulation), % at 46.1 µM. 120,000 tested, under 10 active. AID 901, 2007; active = well fitted curve in the direction sought with a large enough effect in the signal ratio, not every such curve was filed as active; inconclusive = small, poorly fitted or top-dose-only effect, or a change in a side signal; inactive = no such curve, though single readings can be large or run the other way; the % refers to the signal ratio;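 note: cells stimulated with carbachol in lithium chloride buffer; plate controls were DMSO basal wells for no effect and reference inhibitor wells for full effect; higher means more IMPase inhibition seen as more IP1 and lower FRET ratio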
Target sequence (P97697 whole entry, looked up): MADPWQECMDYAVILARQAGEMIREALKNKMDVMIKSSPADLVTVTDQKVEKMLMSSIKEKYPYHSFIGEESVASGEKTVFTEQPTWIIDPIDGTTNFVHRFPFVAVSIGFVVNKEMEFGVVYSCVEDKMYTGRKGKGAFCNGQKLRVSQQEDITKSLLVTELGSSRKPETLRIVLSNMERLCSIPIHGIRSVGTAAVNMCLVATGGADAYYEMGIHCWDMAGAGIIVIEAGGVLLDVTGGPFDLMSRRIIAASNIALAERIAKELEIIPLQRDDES
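CHO-M1, 2000 cells/well, cultured 16–30 h; cpd up to 46 uM; carbachol (50 uM solution, stimulation buffer w/ 50 mM LiCl, pH 7.4), 30 min 37C; IP-One TR-FRET, 10 min RT; Ex 320/Em 665, 620; Hill-fit AC50.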
An asterisk follows results filed as active; ? = inconclusive; / = no result given; [ ] = dose if it differs, or a comment. Hits are enriched below; roughly 11% of the tested compounds scored in any of these assays. Unless noted, calls come from the whole dose curve; as a rule, active = well fitted inhibition curve with a large enough effect (not every such curve was filed as active); inconclusive = small, poorly fitted or top-dose-only effect, or another doubt; inactive = no such curve, though single readings can be large or run the other way. Unless noted, % is set by controls: 0 for no effect and ±100 for the full control effect.

SMILES	IMPase Li inh	PNC assembly inh	HPGD inh	ALDH1A1 block	IMPase inh
O=S(=O)(O)c1ccc(-c2nnc(-c3ccccn3)nc2-c2ccc(S(=O)(=O)O)o2)o1	-8.8%	/	-5.4%	?	/
C=CCn1c(N)cc(=O)nc1SCC(=O)N(c1ccccc1)c1ccccc1	2.9%	/	/	22.4µM*	/
COc1cccc(Cn2c(=O)c(-c3cccc(F)c3)nc3cncnc32)c1	3.0%	/	20µM*	-6.6%	/
COc1ccc(N=Cc2cc(Cc3ccccc3Cl)cc([N+](=O)[O-])c2O)cc1OC	-12.7%	/	/	7.08µM*	/
Cc1cc(C)nc(SCCC(=O)Nc2ccccc2Cl)n1	1.7%	/	/	-2.6%	/
CCC(C)(C(=O)NC1CCCCC1)N(C(=O)CNC(=O)c1ccccc1)c1c(C)n(C)n(-c2ccccc2)c1=O (configuration not stated)	-3.2%	/	/	-0.2%	/
O=c1c2cnn(-c3ccc(F)cc3)c2ncn1Cc1ccccc1	-2.7%	263.6	-22.1%	9.6%	0.9
N=C(N)SCCc1ccccn1	-0.2%	/	-5.1%	1.6%[13.5 µM]	/
COc1ccc(NS(=O)(=O)c2cccc(C(=O)N/N=C(\C)c3ccc(-n4ccnc4)cc3)c2)cc1	22.5%[38.3 µM]	52.2	-22.6%	?	4.4
O=C(/C=C/c1cccc([N+](=O)[O-])c1)NCCSCc1ccccc1Cl	10.0%	?	-22.4%	12.6µM*	/
CC(=O)Nc1ccc(OC[C@@H](O)CNC(C)C)cc1	11.5%	/	1.0%	2.0%	-4.9
COc1ccc(N(CC(=O)NCc2cccnc2)S(=O)(=O)c2c(C)nn(C)c2C)cc1	5.6%[38.3 µM]	?	-12.4%	-4.1%	-2.5
Cc1cc(/C=N/NC(N)=S)c(C)n1-c1cccc(Cl)c1	13.4%	/	/	25.1µM*	/
CN1/C(=C/C=C(/C#N)C(N)=O)C(C)(C)c2ccccc21	0.1%[38.3 µM]	-84.9*	-12.6%	6.5%	7.1
Cc1ccc(NC(=O)COc2cccc3ccc(C)nc23)c(Br)c1	6.4%	-16.0	11.2µM*	?	/
COc1ccc(-c2nc3cnc(N4CCN(C)CC4)nc3n(CCC#N)c2=O)cc1	-1.4%	/	?	?	/
O=C(Nc1nc2ccc(S(=O)(=O)N3CCCC3)cc2s1)C1CCCCC1	39.4%[38.3 µM]	-107.6*	20µM*	8.91µM*	4.9
Cc1cc(C)c2c(CC(=O)Nc3nccs3)coc2c1	?	?	-23.2%	?	0.4
O=C1CS/C(=N/N=C/c2ccccc2OS(=O)(=O)c2ccccc2)N1	-1.2%	?	-19.2%	-13.5%	/
O=C(c1cnc(-c2ccc(Cl)cc2)s1)c1ccc(Cl)cc1Cl	-19.9%[38.3 µM]	62.5	35.5µM*	-4.6%	-2.3
O=C(NCC1CCCCC1)c1nnc(C(=O)NCC2CCCCC2)c2c1[nH]c1ccccc12	4.2%	/	-8.7%	-10.9%	/
C[C@]1(C(=O)O)C=C[C@@H](Cc2ccccc2)N1C(=O)c1ccccc1	9.1%	25.8	-6.9%	11.4%	/
N#CCSc1nc2ccccc2c(=O)n1CCCC(=O)NCc1ccco1	1.0%	/	/	-2.5%	/
O=S(=O)(NCC1CCN(S(=O)(=O)c2ccccc2)CC1)c1ccccc1	23.2%[38.3 µM]	16.8	-2.3%	1.58µM*	-10.0
COc1ccccc1N(CC(O)CN1C(=O)NC(C)(C)C1=O)S(=O)(=O)c1ccc(C)cc1 (configuration not stated)	-5.6%[38.3 µM]	-12.6	-9.2%	-15.1%	6.3
SMILES	IMPase Li inh	PNC assembly inh	HPGD inh	ALDH1A1 block	IMPase inh
C[C@H](CCC(=O)O)[C@H]1CC[C@@H]2[C@H]3CC[C@H]4C[C@@H](O)CC[C@@]4(C)[C@H]3CC[C@]21C	3.0%	/	5.7%	8.1%[20.9 µM]	-3.7[20.6 µM]
CCOC(=O)C1CCN(S(=O)(=O)c2ccc(C)c(C)c2)CC1	2.1%	/	/	6.0%	/
Cc1ccc(C2C3CSCC=C3C(C#N)=C(N)C2(C#N)C#N)cc1 (configuration not stated)	14.7%	11.8	-27.9%	8.91µM*	-3.8
Cc1ccc(C)c(OCCn2c(-c3ccc(Cl)cc3)nc3ccccc3c2=O)c1C	/	/	/	/	-4.7
Oc1c(C(c2ccccn2)N2CCC(Cc3ccccc3)CC2)cc(Cl)c2cccnc12 (configuration not stated)	19.8%	/	/	5.62µM*	/
CCOc1ccccc1-c1nc(-c2ccc(-c3ccccc3)nc2OCC)no1	/	/	/	/	-8.6
CC1=C(CC[C@H](C)CO)O[C@@H]2C[C@@H]3[C@H]4CC[C@H]5C[C@@H](O)CC[C@]5(C)[C@@H]4CC(=O)[C@@]3(C)[C@@H]12	-0.8%	/	-2.7%	-9.6%[13.5 µM]	/
CCOC(=O)c1ccccc1NC(=O)CSc1nc(N)cc(N)n1	-6.8%	2.5	0.4%	-7.7%	-0.4
O=C1CN(S(=O)(=O)c2ccc(F)cc2)CC(=O)N1CCc1ccccc1	14.0%[38.3 µM]	-100.0*	?	?	9.6
CCOC(=O)c1csc(NNC=O)n1	1.0%	5.0	-6.8%	-3.9%	/
S=c1[nH]nc(-c2ccccc2)n1Cc1ccccc1	-7.5%[38.3 µM]	39.2	?	17.8µM*	7.8
Cc1ccc(-c2n[nH]c(=S)n2/N=C/c2ccc(C)o2)cc1	-2.4%	19.2	12.6µM*	?	4.0
O=S(=O)(c1cnc(Cl)c(Cl)c1)N1CCCc2ccccc21	4.5%	15.0	-13.0%	3.16µM*	/
COc1ccc(-c2nc3c(c4c2C[C@H](c2ccccc2)OC4)CN(S(=O)(=O)c2ccc(C)cc2)CC3)c(C)c1	3.5%	/	-3.9%	?	/
CC(C)NS(=O)(=O)c1ccc(CCC(=O)Nc2ccc3c(c2)OCO3)cc1	20.6%[38.3 µM]	?	-12.3%	0.398µM*	-1.7
CCc1nnc(NC(=O)CSc2nc(-c3ccc(F)cc3)cc(-c3ccccc3)c2C#N)s1	/	-5.3	/	10µM*	-17.5
CC1CCN(C(=O)CSc2ccc(-c3ccc(F)cc3)nn2)CC1	-3.1%[38.3 µM]	-1.5	10µM*	-1.7%	-11.1
CCC(C)(C)NC(=O)C(c1cccn1C)N(C(=O)Cn1nnc2ccccc21)c1ccc(OC)cc1OC (configuration not stated)	9.8%	-8.2	-1.2%	11.2µM*	15.7
CCCCNC(=O)CSc1nc(CCC)nc2ccccc12	-22.0%	/	/	-2.2%	/
CCC(=O)Nc1cc(-c2nn3c(C)nnc3s2)ccc1C	-5.5%[38.3 µM]	-3.6	0.5%	12.1%	4.2
CCN(CC)C(=O)C1=C(C)NC(=S)NC1c1ccc(C)s1 (configuration not stated)	11.4%	/	/	8.91µM*	/
COc1cc(C(=S)N2CCCC2)cc(Cl)c1OCC(=O)Nc1ccc(C)cc1C	0.8%	5.5	7.94µM*	2.51µM*	/
CCCC(=O)C1=C(c2ccccc2)C(C#N)(C#N)C(C#N)=C1N	10.9%[38.3 µM]	0.7	1.41µM*	?	4.8
COc1cc2c(cc1NC(=O)CSc1nnc(Cc3cccs3)n1Cc1ccco1)oc1ccccc12	34.9%[38.3 µM]	21.1	-29.7%	5.01µM*	11.0

Source: PubChem
